# Laboratory results from a collection of fitness landscapes (doi:10.1016/j.celrep.2020.107928).
# In all, about 81,000 sequences were measured (“one-hybrid fitness for binding parS DNA”: median about -0.17, highest 2% from about 0.51 on). This excerpt belongs to a sample that is enriched for the highest values.
# B1: Caulobacter ParB omega fusion; a variant is named by its letters at X, in order, B8GW30 (parent)
# chain: MESVVVGEPGMSEGRRGLGRGLSALLGEVDAAPAQAPGEQLGGSREAPIEILQRNPDQPRRTFREEDLEDLSNSIREKGVLQPILVRPSPDTAGEYQIVAGERAWRAAQRAGLKTVPIMVRELDDLAVLEIGIIENVQRADLNVLEEALSYKVLMEKFERTQENIAQTIGKSXSHVANXMRLLXLPDEVQSYLVSGELTAXHARAIAAAADPVALAKQIIEGGLSVRETEALARKAPNLSAGKSKGGRPPRVKDTDTQALESDLSSVLGLDVSIDHRGSTGTLTITYATLEQLDDLCNRLTRGI
# Variants of: B1
# Test: one-hybrid fitness for binding parS DNA (scaled: cognate 1, non-cognate 0); higher = stronger binding
# Conditions: with parS DNA site
# Outline: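 The reporter was HIS3, with the binding site 19 bp from the promoter, in E. coli USO used for bacterial one-hybrid selection of Caulobacter ParB libraries with four specificity codons randomised. Growth was on M9 lacking histidine, with 0.1 mM IPTG and 5 mM 3-AT, for 48 hours at 37°C. Illumina sequencing covered plasmids before and after selection; three replicate libraries were pooled and variants with under 10 reads dropped. A fitness score is the log change in variant-to-wild-type read ratio, rescaled to the cognate and non-cognate references.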
row,Variant,one-hybrid fitness for binding parS DNA
1,IMHT,≤ 0.2
2,WTRR,≤ 0.2
3,ISNF,≤ 0.2
4,FYDL,≤ 0.2
5,IAGR,≤ 0.2
6,TAIN,≤ 0.2
7,RVRD,≤ 0.2
8,RVCS,1.03
9,RVYS,1.04
10,RVRS,0.895
11,RVRN,0.409
12,RVWN,0.478
13,RVYD,0.216
14,RVCD,≤ 0.2
15,RVCH,≤ 0.2
16,RVYH,0.263
17,RVWD,0.212
18,RVWS,1.05
19,MMSR,≤ 0.2
20,MHFY,≤ 0.2
21,QASI,≤ 0.2
22,TREC,≤ 0.2
23,PYKT,≤ 0.2
24,HPDN,≤ 0.2
25,KRKQ,≤ 0.2
26,KLMV,≤ 0.2

row,Variant,one-hybrid fitness for binding parS DNA
1,RVLS,1.03
2,RVLP,≤ 0.2
3,RVLH,0.229
4,TMII,≤ 0.2
5,RDVG,≤ 0.2
6,RSVG,0.89
7,RSVM,0.265
8,RPVG,≤ 0.2
9,RCVG,0.991
10,RSVK,≤ 0.2
11,MFMG,≤ 0.2
12,RFCF,≤ 0.2
13,TLGM,≤ 0.2
14,RSGH,0.208
15,RPGC,≤ 0.2
16,RCGC,0.97
17,RKGR,≤ 0.2
18,RKGF,≤ 0.2
19,RSGC,0.956
20,RMGM,0.315
21,RKGC,0.827
22,RMGC,0.952
23,RSGP,≤ 0.2
24,RMGL,≤ 0.2
25,RDGC,≤ 0.2
26,QVMA,≤ 0.2

row,Variant,one-hybrid fitness for binding parS DNA
1,QTTD,≤ 0.2
2,LGCG,≤ 0.2
3,PLWY,≤ 0.2
4,QQVF,≤ 0.2
5,HPKR,≤ 0.2
6,DNQS,≤ 0.2
7,YLEP,≤ 0.2
8,MTEN,≤ 0.2
9,RRGC,0.593
10,RAGF,0.247
11,RHGK,≤ 0.2
12,RAGY,0.473
13,RHGC,0.896
14,RLGM,0.352
15,RLGK,≤ 0.2
16,RAGC,0.968
17,RRGQ,≤ 0.2
18,RLGC,0.97
19,RHGY,0.429
20,RRGR,≤ 0.2
21,DSNT,≤ 0.2
22,KDLS,≤ 0.2
23,GQVC,≤ 0.2
24,YDLG,≤ 0.2
25,KTAM,≤ 0.2
26,NFGC,≤ 0.2

row,Variant,one-hybrid fitness for binding parS DNA
1,RFGC,0.882
2,RIGM,0.268
3,RIGC,0.955
4,RIGF,0.234
5,RFGR,≤ 0.2
6,NLSL,≤ 0.2
7,LPEL,≤ 0.2
8,PHQK,≤ 0.2
9,LEDW,≤ 0.2
10,EWQP,≤ 0.2
11,ATNC,≤ 0.2
12,RPHT,≤ 0.2
13,RIHP,≤ 0.2
14,RCHT,0.906
15,RHHT,0.869
16,REHT,≤ 0.2
17,RHHP,≤ 0.2
18,RHHH,≤ 0.2
19,RMHH,0.274
20,RIHH,≤ 0.2
21,RMHP,≤ 0.2
22,RMHT,0.946
23,RIHT,0.936
24,RGFW,≤ 0.2
25,HQMY,≤ 0.2
26,VSHP,≤ 0.2

row,Variant,one-hybrid fitness for binding parS DNA
1,WWRR,≤ 0.2
2,RVEY,0.353
3,LLVS,≤ 0.2
4,PHSW,≤ 0.2
5,HGMV,≤ 0.2
6,SLSC,≤ 0.2
7,PKWC,≤ 0.2
8,SQSD,≤ 0.2
9,HHCS,≤ 0.2
10,CACK,≤ 0.2
11,TVNL,≤ 0.2
12,YQLS,≤ 0.2
13,RSHD,≤ 0.2
14,RTHK,≤ 0.2
15,RTHM,0.317
16,RSHT,0.876
17,RSHN,0.412
18,RTHT,0.908
19,PPLK,≤ 0.2
20,HGKG,≤ 0.2
21,TTRW,≤ 0.2
22,YNRL,≤ 0.2
23,YMLS,≤ 0.2
24,RDKG,0.274
25,RSKG,0.944
26,RCKG,0.89

row,Variant,one-hybrid fitness for binding parS DNA
1,RPKG,≤ 0.2
2,RSKQ,≤ 0.2
3,RSKR,≤ 0.2
4,NLKV,≤ 0.2
5,YAAA,≤ 0.2
6,TCWR,≤ 0.2
7,WDTT,≤ 0.2
8,VAYM,≤ 0.2
9,AACS,≤ 0.2
10,GVIV,≤ 0.2
11,RGFS,0.584
12,RGAS,0.734
13,RGAH,≤ 0.2
14,RGFH,≤ 0.2
15,RGFD,≤ 0.2
16,RGAD,≤ 0.2
17,QGMN,≤ 0.2
18,VPQV,≤ 0.2
19,SYEL,≤ 0.2
20,RWSS,0.912
21,RWYH,≤ 0.2
22,RWYS,0.803
23,RWPS,0.444
24,RWWF,≤ 0.2
25,RWSP,≤ 0.2
26,RWSH,≤ 0.2

row,Variant,one-hybrid fitness for binding parS DNA
1,RWIS,0.609
2,RWYN,0.223
3,RWWN,≤ 0.2
4,RWID,≤ 0.2
5,RWWS,0.644
6,STYW,≤ 0.2
7,GPTL,≤ 0.2
8,TSHS,≤ 0.2
9,QPMV,≤ 0.2
10,PMGR,≤ 0.2
11,YPVG,≤ 0.2
12,LLPR,≤ 0.2
13,RWLS,0.8
14,RWLH,≤ 0.2
15,RWHS,0.894
16,RWHN,0.301
17,RWND,≤ 0.2
18,RWLN,0.313
19,RWGS,0.68
20,RWHD,≤ 0.2
21,RWNS,0.926
22,RWGP,≤ 0.2
23,RWGH,≤ 0.2
24,RWNH,≤ 0.2
25,PKTI,≤ 0.2
26,VLLV,≤ 0.2

row,Variant,one-hybrid fitness for binding parS DNA
1,HQHT,≤ 0.2
2,AWSC,≤ 0.2
3,PQNR,≤ 0.2
4,MNVS,≤ 0.2
5,TRQG,≤ 0.2
6,HPNK,≤ 0.2
7,VARE,≤ 0.2
8,RWCS,0.756
9,RWRN,0.401
10,RWCP,≤ 0.2
11,RWDS,0.76
12,RWDP,≤ 0.2
13,RWQS,0.868
14,RWDN,≤ 0.2
15,RWCN,≤ 0.2
16,RWRP,≤ 0.2
17,RWRS,0.955
18,RWQP,≤ 0.2
19,RWQH,≤ 0.2
